PubChem BioAssay
Calls of active or inactive are those of the source.

Experiments:
[1] = test system: PRMT1 (protein arginine N-methyltransferase 1); assay: small molecules binding arginine methyltransferase PRMT1 – biochemical, small-molecule microarray, 635 nm fluorescence, primary screen (AID 1088); settings: higher = more signal;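 note: binding of Prmt1 protein to compounds spotted on small-molecule microarray slides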
[2] = growth effects on S. cerevisiae YJM789 – YJM789 clinical isolate, OD600, 24 h, basal, primary screen (AID 1089); settings: higher = more signal, called active from +8 up or from −8 down;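 note: growth of clinical yeast isolate S. cerevisiae YJM 789 seeded 1000 cells per well; test concentration not given here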
[3] = S. pombe growth modifiers, basal conditions – strain 972, OD600, 24 h, no modulator, primary screen (AID 1090);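 note: basal condition with compound alone and no growth modifier present; test concentration not given here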; settings: S. pombe 972 growth, higher = more signal, called active from +8 up or from −8 down
[4] = budding yeast growth modifiers under rapamycin – strain BY4716, OD600, 96 h, primary screen (AID 1091); note: test concentration not given here; settings: S. cerevisiae BY4716 + rapamycin, higher = more signal, called active from +8 up or from −8 down
[5] = molecular target: Torsin-1A-interacting protein 2 (Homo sapiens) (UniProt Q8NFQ8); assay: small molecules binding lysate-expressed LULL1 – cell lysate, human LULL1 lysate, 635/667 nm fluorescence, primary screen (AID 1092); settings: small-molecule microarray, hLULL1 lysate binding, 635 nm fluorescence; higher = more signal;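 note: probe is lysate of COS7 cells overexpressing human LULL1; score merges per-feature 667 nm fluorescence with signal-to-noise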
[6] = optical density change of DRC41 E. coli – strain DRC41, OD650, 24 h, E. coli filamentation project, primary screen (AID 1093);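 note: MC1000 strain lacking acrAB efflux and sulA so SOS filamentation is blocked; test concentration not given here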; settings: E. coli DRC41 growth, higher = more signal, called active from +8 up or from −8 down
[7] = probe aLefty2 binding to arrayed compounds – biochemical, biotinylated probe, 635/667 nm fluorescence, primary screen (AID 1094); settings: small-molecule microarray, higher = more signal;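 note: score merges spot fluorescence near 667 nm with spot signal-to-noise ratio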
[8] = test system: Noggin (protein binding on small-molecule microarray); assay: small molecules binding Noggin protein – biochemical, 635/667 nm fluorescence, primary screen (AID 1095); settings: 635 nm fluorescence, higher = more signal;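 note: score merges 667 nm feature fluorescence with signal to noise over triplicate slides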
[9] = molecular target: Neurogenic locus notch homolog protein 3 (Homo sapiens) (UniProt Q9UM47); assay: small molecules binding NOTCH3 protein – biochemical, 635/667 nm fluorescence, primary screen (AID 1096); settings: small-molecule microarray, 635 nm fluorescence, higher = more signal
[10] = probe aEGFR binding to arrayed compounds – biochemical, biotinylated probe, 635/667 nm fluorescence, primary screen (AID 1097); settings: small-molecule microarray, higher = more signal;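 note: probe is a biotinylated anti-EGFR antibody binding compounds printed on slides; score combines fluorescence near 667 nm and signal to noise of each spot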
[11] = test system: Plasmodium falciparum Sir2 (PF13_0152, Sir2A); assay: Plasmodium falciparum Sir2A binding compounds – biochemical, small-molecule microarray, 635 nm fluorescence, primary screen (AID 1098); settings: fluorescence 635 nm, higher = more signal;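 note: score merges spot fluorescence intensity with its signal-to-noise ratio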
[12] = probe aDKK1 binding to arrayed compounds – biochemical, biotinylated probe, 635/667 nm fluorescence, primary screen (AID 1099); settings: small-molecule microarray, higher = more signal;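 note: score merges 667nm spot fluorescence with signal to noise across triplicate slides; reference of the scale not given here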
[13] = probe aCHRDL2 binding to arrayed compounds – biochemical, biotinylated probe, 635/667 nm fluorescence, primary screen (AID 1100); settings: small-molecule microarray, higher = more signal
[14] = change in splice reporter luminescence, either direction, cell-based, HEK293, spliceosome inhibition project, primary screen (AID 1101); settings: HEK293 splicing luciferase reporter, 24 h, higher = more signal, called active from +8 up or from −8 down;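 note: HEK293 cells carrying a splicing-competent luciferase reporter gene; test concentration not given here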
[15] = molecular target: Fibroblast growth factor 10 (Homo sapiens) (UniProt O15520); assay: compounds binding fibroblast growth factor 10 – biochemical, small-molecule microarray, 635 nm fluorescence, primary screen (AID 1102); settings: FGF10 binding, fluorescence 635 nm, higher = more signal
[16] = test system: glycogen synthase kinase-3 (GSK3A per assay name; protocol says GSK3B); assay: compounds binding glycogen synthase kinase-3 – biochemical, small-molecule microarray, 635 nm fluorescence, GSK3A, primary screen (AID 1103); settings: fluorescence 635 nm, higher = more signal; note: the record names both GSK3A and GSK3B
[17] = molecular target: Epidermal growth factor receptor (Homo sapiens) (UniProt P00533); assay: compounds binding epidermal growth factor receptor – biochemical, small-molecule microarray, 635 nm fluorescence, primary screen (AID 1104); settings: EGFR binding, higher = more signal;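 note: score merges 667 nm emission intensity with spot signal to noise over triplicate slides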
[18] = molecular target: Follistatin-related protein 3 (Homo sapiens) (UniProt O95633); assay: compounds binding follistatin-related protein 3 – biochemical, small-molecule microarray, 635 nm fluorescence, primary screen (AID 1105); settings: FSTL3 binding, higher = more signal;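 note: score merges emission near 667 nm and signal to noise per printed spot across three slides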
[19] = molecular target: Dickkopf-related protein 1 (Homo sapiens) (UniProt O94907); assay: small molecules binding DKK1 protein – biochemical, small-molecule microarray, 635 nm fluorescence scan, primary screen (AID 1106); settings: higher = more signal;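 note: score merges emission near 667 nm with signal to noise over three replicate slides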
[20] = test system: Inhibin beta A chain (activin A); assay: small molecules binding activin A – biochemical, small-molecule microarray, 635 nm fluorescence scan, primary screen (AID 1107); settings: INHBA, higher = more signal;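 note: mouse activin A protein probed at 4.33 µg/mL on printed slides; score merges bound-protein fluorescence near 667 nm with spot signal-to-noise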

Dickkopf-related protein 1 (Homo sapiens), sequence (O94907 whole entry, looked up): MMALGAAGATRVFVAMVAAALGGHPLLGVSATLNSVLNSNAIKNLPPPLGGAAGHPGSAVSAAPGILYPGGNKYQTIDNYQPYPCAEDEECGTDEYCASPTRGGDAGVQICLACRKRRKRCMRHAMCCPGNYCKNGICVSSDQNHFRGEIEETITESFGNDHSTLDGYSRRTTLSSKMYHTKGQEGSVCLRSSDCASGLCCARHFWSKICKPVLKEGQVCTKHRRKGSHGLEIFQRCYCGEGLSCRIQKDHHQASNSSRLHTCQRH
Follistatin-related protein 3 (Homo sapiens), sequence (O95633 whole entry, looked up): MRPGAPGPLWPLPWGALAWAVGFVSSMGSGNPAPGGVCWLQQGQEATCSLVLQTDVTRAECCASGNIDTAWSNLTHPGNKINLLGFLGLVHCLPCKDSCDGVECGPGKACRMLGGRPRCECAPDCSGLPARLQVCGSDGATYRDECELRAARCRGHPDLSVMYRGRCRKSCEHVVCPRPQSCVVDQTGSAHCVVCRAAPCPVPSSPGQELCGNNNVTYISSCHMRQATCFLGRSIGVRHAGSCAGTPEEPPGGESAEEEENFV
Fibroblast growth factor 10 (Homo sapiens), sequence (O15520 whole entry, looked up): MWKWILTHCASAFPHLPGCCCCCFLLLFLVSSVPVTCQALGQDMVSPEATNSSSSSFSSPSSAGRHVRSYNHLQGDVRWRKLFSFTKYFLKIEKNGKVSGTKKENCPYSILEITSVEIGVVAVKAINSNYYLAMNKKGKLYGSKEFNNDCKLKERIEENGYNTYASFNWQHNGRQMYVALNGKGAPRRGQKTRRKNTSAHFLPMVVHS
Torsin-1A-interacting protein 2 (Homo sapiens), sequence (Q8NFQ8 whole entry, looked up): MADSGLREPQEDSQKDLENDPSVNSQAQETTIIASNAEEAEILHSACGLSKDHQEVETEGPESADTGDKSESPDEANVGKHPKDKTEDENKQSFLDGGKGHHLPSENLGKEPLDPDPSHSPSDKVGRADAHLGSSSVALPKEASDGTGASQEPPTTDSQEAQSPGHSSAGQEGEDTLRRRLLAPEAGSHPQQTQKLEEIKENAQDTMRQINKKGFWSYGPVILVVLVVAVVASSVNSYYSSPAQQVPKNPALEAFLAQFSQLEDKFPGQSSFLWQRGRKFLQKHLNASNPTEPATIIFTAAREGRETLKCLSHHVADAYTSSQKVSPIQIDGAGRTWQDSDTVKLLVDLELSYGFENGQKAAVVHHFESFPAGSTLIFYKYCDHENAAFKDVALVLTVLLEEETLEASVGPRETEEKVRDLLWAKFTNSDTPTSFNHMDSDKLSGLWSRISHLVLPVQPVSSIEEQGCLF
Epidermal growth factor receptor (Homo sapiens), sequence (P00533 whole entry, looked up): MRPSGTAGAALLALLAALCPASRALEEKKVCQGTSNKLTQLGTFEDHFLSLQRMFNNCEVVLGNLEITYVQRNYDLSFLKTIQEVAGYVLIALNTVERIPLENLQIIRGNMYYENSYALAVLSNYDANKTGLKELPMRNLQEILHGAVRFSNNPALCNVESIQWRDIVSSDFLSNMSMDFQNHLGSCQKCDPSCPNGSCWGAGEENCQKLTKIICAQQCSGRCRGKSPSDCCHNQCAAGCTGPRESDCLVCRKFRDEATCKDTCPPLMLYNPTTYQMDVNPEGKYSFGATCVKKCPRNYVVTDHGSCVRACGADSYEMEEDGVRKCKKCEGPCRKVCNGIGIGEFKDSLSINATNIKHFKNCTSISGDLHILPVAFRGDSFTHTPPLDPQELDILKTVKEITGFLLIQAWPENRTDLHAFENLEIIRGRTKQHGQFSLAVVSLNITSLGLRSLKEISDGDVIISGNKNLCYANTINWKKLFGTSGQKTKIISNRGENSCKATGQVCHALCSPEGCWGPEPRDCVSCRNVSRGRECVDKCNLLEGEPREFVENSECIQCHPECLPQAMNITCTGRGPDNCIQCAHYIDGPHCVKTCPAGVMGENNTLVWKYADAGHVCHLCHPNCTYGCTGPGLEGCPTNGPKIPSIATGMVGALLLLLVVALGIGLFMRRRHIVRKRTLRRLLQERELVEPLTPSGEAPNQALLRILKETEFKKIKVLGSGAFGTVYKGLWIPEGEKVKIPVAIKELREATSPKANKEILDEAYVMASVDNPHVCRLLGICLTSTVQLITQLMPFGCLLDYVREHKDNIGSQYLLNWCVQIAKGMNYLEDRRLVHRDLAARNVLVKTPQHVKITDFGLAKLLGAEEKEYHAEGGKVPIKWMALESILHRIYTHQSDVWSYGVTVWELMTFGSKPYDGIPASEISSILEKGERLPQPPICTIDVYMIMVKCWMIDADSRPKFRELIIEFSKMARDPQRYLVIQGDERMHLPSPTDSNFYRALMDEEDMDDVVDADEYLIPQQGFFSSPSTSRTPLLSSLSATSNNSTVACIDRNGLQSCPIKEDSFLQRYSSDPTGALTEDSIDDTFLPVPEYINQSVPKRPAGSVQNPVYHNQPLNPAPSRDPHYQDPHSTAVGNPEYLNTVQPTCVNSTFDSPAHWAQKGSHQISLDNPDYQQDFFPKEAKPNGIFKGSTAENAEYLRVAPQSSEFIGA
Neurogenic locus notch homolog protein 3 (Homo sapiens), sequence (Q9UM47 whole entry, looked up): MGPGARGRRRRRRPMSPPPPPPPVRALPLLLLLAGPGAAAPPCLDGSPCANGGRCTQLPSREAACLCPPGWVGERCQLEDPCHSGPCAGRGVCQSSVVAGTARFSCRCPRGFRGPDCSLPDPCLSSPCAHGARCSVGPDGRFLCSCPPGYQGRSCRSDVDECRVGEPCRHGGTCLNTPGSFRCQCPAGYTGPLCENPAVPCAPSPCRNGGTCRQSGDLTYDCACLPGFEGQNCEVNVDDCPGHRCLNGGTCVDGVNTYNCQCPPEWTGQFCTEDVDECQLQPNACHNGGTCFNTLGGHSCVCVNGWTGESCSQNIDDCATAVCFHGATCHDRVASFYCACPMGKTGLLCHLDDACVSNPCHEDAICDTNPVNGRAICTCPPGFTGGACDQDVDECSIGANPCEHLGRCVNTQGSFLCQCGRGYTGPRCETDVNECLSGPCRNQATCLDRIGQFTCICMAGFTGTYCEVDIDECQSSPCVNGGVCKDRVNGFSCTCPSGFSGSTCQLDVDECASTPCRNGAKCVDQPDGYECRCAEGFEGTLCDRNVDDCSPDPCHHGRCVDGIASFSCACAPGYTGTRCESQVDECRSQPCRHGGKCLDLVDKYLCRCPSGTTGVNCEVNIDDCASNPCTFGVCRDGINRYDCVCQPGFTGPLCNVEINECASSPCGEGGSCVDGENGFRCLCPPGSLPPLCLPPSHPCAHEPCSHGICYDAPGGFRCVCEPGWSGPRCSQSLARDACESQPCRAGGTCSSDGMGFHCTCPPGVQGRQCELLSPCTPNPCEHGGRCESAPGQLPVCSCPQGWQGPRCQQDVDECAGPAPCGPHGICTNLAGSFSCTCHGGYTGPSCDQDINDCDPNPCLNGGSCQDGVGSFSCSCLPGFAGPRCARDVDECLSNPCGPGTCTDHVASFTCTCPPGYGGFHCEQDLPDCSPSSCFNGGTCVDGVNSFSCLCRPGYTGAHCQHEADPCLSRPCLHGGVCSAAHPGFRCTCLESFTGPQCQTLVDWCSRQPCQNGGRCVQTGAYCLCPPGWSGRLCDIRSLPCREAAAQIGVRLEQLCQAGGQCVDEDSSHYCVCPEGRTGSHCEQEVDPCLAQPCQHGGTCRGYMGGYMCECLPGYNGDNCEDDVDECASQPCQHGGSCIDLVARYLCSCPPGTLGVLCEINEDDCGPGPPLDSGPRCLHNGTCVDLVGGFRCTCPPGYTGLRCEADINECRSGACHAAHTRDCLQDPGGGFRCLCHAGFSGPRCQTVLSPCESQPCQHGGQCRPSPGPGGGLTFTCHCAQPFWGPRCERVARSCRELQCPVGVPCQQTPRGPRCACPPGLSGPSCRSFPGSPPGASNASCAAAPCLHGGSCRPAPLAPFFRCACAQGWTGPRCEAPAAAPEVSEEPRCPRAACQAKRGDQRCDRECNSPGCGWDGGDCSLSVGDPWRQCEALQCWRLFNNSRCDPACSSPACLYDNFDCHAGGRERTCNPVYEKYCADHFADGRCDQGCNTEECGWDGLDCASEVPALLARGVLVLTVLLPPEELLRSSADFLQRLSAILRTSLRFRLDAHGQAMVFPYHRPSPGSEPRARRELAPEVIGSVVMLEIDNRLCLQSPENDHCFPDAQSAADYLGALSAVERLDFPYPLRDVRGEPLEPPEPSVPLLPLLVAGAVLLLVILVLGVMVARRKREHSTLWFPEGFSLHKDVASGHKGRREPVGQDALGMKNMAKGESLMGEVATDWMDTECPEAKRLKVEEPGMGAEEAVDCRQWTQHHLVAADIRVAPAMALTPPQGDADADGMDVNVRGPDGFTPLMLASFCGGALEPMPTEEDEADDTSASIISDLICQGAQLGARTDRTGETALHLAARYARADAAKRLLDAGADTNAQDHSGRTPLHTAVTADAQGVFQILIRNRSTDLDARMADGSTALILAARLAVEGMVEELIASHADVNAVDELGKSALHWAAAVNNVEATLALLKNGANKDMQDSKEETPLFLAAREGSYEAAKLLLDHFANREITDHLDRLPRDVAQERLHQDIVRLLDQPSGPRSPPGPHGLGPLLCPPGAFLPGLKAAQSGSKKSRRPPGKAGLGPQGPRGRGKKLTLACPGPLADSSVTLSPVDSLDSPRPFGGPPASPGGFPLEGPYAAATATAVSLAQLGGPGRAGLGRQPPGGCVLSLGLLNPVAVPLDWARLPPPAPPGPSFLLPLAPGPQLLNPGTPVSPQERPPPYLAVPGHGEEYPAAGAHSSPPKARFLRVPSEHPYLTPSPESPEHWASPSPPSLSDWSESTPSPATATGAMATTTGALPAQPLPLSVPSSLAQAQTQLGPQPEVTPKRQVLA

Row | Compound | composite z-score [1] | z-score [2] | z-score [3] | z-score [4] | composite z-score [5] | z-score [6] | composite z-score [7] | composite z-score [8] | composite z-score [9] | composite z-score [10] | composite z-score [11] | composite z-score [12] | composite z-score [13] | z-score [14] | composite z-score [15] | composite z-score [16] | composite z-score [17] | composite z-score [18] | composite z-score [19] | composite z-score [20]
1 | CCOC(=O)[C@H](CC(C)C)NC(=O)CCC1CC(OC(=O)NCc2ccc3c(c2)OCO3)CC2(CCCC(COC(=O)NCCC(C)C)O2)O1 (stereo not given in full) | 0.145 | 0.138 (inactive) | 0.991 (inactive) | -0.511 (inactive) | -0.222 | 0.796 (inactive) | -0.193 | 0.482 | 0.24 | -0.0828 | 0.0402 | -0.494 | -0.36 | -0.748 (inactive) | 0.136 | -0.322 | 0.0946 | 0.115 | 0.0586 | 0.16
2 | CC(CCN1CCCCc2nc(C)c(C)cc21)=NO[C@H](C)c1cn([C@@H]2COC[C@H]2O)nn1 | 1.19 | 0.565 (inactive) | 1.07 (inactive) | 0.601 (inactive) | 0.967 | 0.681 (inactive) | 0.0636 | 1.51 | 0.486 | 0.267 | 0.742 | -0.404 | -0.961 | 1.09 (inactive) | 1.23 | 1.16 | 1.61 | 1.43 | 2.15 | 1.21
3 | CCOC(=O)CCN1C(=O)[C@H]2[C@H]3[C@H](O)[C@H](O)CC(=NNC(=O)OCc4ccccc4)[C@H]3CC[C@H]2C1=O | -0.0993 | -0.756 (inactive) | 0.59 (inactive) | -0.596 (inactive) | -1.53 | -0.287 (inactive) | -0.0515 | 0.608 | 0.032 | -0.103 | 0.108 | -0.467 | -1.17 | 0.325 (inactive) | -0.193 | -0.296 | 0.345 | 0.373 | 0.766 | 1.62
4 | O=C1C2=CC[C@H]3C(=O)N(Cc4ccccc4)C(=O)[C@H]3[C@H]2[C@H](O)[C@@H]2O[C@H]12 | 0.0864 | -0.733 (inactive) | -2.12 (inactive) | -0.213 (inactive) | -1.23 | -0.559 (inactive) | -0.185 | -0.0873 | -0.95 | -0.125 | 1.47 | -0.211 | -0.417 | 6.91 (inactive) | 0.0121 | -0.569 | 0.41 | -0.1 | 0.245 | -0.0664
5 | CC#CCOCCC=C1c2ccccc2[C@@H](OC)[C@@H]1C | 0.513 | -0.0953 (inactive) | -2.52 (inactive) | -0.933 (inactive) | 0.127 | 0.596 (inactive) | -0.0266 | 0.697 | 0.153 | 0.0579 | 0.183 | -0.168 | -0.42 | 0.478 (inactive) | 0.593 | -0.406 | 0.0594 | 0.449 | 0.487 | -2.36
6 | COC(=O)CC=C[C@@H](C)[C@@H](C=NOC[C@@H](O)COCc1ccco1)NS(=O)(=O)c1ccc(C)cc1 | 0.0315 | 0.0457 (inactive) | 1.02 (inactive) | 0.0521 (inactive) | -1.12 | 0.835 (inactive) | -0.202 | 0.704 | -0.834 | -0.195 | 0.406 | -0.87 | -1.13 | 0.46 (inactive) | -0.168 | -0.268 | 0.497 | 0.914 | 0.864 | 1.65
7 | O=C1C[C@H](c2ccccc2)[C@H](c2ccc(Br)cc2)O1 | -0.146 | -3.83 (inactive) | -11.8 (active) | -1.84 (inactive) | -0.247 | 0.421 (inactive) | -0.224 | 0.401 | -0.489 | -0.17 | -0.159 | 0.0628 | -0.939 | -0.823 (inactive) | 0.193 | -0.826 | 0.127 | -0.093 | 0.278 | 0.266
8 | C=C(C)C(=O)OC[C@H]1CN2[C@@H](CC[C@@H](C)[C@@H]2c2ccc(Br)cc2)C(=O)O1 | 0.164 | 0.0739 (inactive) | -3.38 (inactive) | -0.424 (inactive) | 0.162 | 0.436 (inactive) | -0.166 | 0.195 | -0.775 | -0.144 | 0.789 | -0.366 | -0.264 | -0.286 (inactive) | 0.261 | 0.179 | 0.135 | -0.214 | 0.302 | 1.26
9 | COc1ccc(OC[C@H]2CN3[C@@H](CC[C@@H](C)[C@@H]3c3ccc(Br)cc3)C(=O)O2)cc1 | 0.591 | -0.313 (inactive) | -0.237 (inactive) | 0.179 (inactive) | 0.184 | -0.915 (inactive) | -0.198 | 0.318 | -0.175 | -0.0082 | 0.233 | -0.278 | -0.345 | -0.319 (inactive) | 0.0848 | 0.16 | 0.204 | 0.142 | 0.344 | 0.607
10 | CCN1C(=O)[C@H]2[C@@H]3C(=CC[C@H]2C1=O)C(=O)[C@H]1O[C@H]1[C@H]3O | 0.833 | 0.367 (inactive) | -0.3 (inactive) | 0.247 (inactive) | -0.176 | -0.763 (inactive) | -0.138 | 0.609 | 0.732 | 0.0107 | 0.641 | -0.409 | -0.722 | 17 (active) | 1.06 | 1.11 | 0.827 | 1.28 | 1.17 | 0.065
